According to the antibiotic and cytotoxicity screens of Wong et al. (2023):
The whole screen tested about 39,000 compounds, of which about 3,300 (8.5%) were called active. The sample as a whole holds a higher share of actives than the screen did.

Each molecule was assayed on HepG2 (assay: cytotoxicity call (relative viability < 0.9)). Settings: 10 µM.
`Cc1cc(C)c2nnc(SCC(=O)O)n2n1` was tested, and the cytotoxicity call was “inactive”.
For `C[C@@H]1CCCCO[C@H](CN(C)Cc2ccc(C(=O)O)cc2)[C@H](C)CN([C@H](C)CO)C(=O)c2cc(NS(=O)(=O)c3cccs3)ccc2O1`, the cytotoxicity call was “inactive”.
In the case of `COc1nc(N)nc2c1ncn2[C@@H]1O[C@H](CO[P@@](=O)(N[C@@H](C)C(=O)OCC(C)(C)C)Oc2cccc3ccccc23)[C@@H](O)[C@@]1(C)O`, the cytotoxicity call is reported as “active”.
In the case of `COc1ccc(/C=C/CN(C/C=C/c2ccc(OC)cc2)CCCNS(=O)(=O)c2cccc3cnccc23)cc1`, the cytotoxicity call is reported as “inactive”.
With `COc1ccc2c3c([nH]c2c1)[C@H](CO)N(CC1CCCCC1)C[C@]13CN(C1)C(=O)Nc1cccc(c1)F` the cytotoxicity call was “inactive”.
In the case of `C[C@@H]1CN([C@@H](C)CO)C(=O)c2ccccc2-c2ccccc2CO[C@@H]1CN(C)C(=O)c1cc(Cl)cc(Cl)c1`, the cytotoxicity call is reported as “inactive”.
In the case of `C[C@@H]1CCCCO[C@@H](CN(C)C(=O)Nc2ccccc2)[C@@H](C)CN([C@@H](C)CO)C(=O)c2cc(NC(=O)Nc3ccc(C(F)(F)F)cc3)ccc2O1`, the cytotoxicity call is reported as “active”.
For `O=C(C[C@H]1C[C@H]2c3cc(NC(=O)Nc4ccccc4F)ccc3O[C@H]2[C@@H](CO)O1)NCc1ccc(Oc2ccccc2)cc1`, the cytotoxicity call was “inactive”.
For `Cc1noc(C)c1NC(=O)N(C)C[C@H]1Oc2ccc(NC(=O)Nc3ccc(C(F)(F)F)cc3)cc2C(=O)N([C@@H](C)CO)C[C@H]1C`, the cytotoxicity call was “inactive”.
With `O=C(C[C@@H]1CC[C@H]2[C@@H](COC[C@H](O)CN2CC2CCOCC2)O1)N1CCOCC1` the cytotoxicity call was “inactive”.
With `Cc1ccc(S(=O)(=O)N(C)C[C@@H]2OCCCC[C@@H](C)Oc3ccc(NC(=O)Nc4ccc(C(F)(F)F)cc4)cc3C(=O)N([C@@H](C)CO)C[C@@H]2C)cc1` the cytotoxicity call was “inactive”.
With `COCC(=O)N(C)C[C@H]1Oc2cc(C#C[C@@H](C)O)ccc2S(=O)(=O)N([C@H](C)CO)C[C@@H]1C` the cytotoxicity call was “inactive”.
For `Cc1noc(C)c1NC(=O)Nc1ccc2c(c1)CC(=O)N([C@H](C)CO)C[C@@H](C)[C@@H](CN(C)Cc1ccc(Cl)c(Cl)c1)O2`, the cytotoxicity call was “inactive”.
With `C[C@@H]1CN([C@@H](C)CO)C(=O)c2c(c3ccccc3n2C)-c2ccccc2CO[C@H]1CN(C)CC1CCCCC1` the cytotoxicity call was “inactive”.
In the case of `c1ccc(-c2nc(-c3cccs3)[nH]c2-c2ccccc2)cc1`, the cytotoxicity call is reported as “inactive”.
With `C[C@@H]1CN([C@@H](C)CO)C(=O)c2cccc(NC(=O)Nc3ccc(C(F)(F)F)cc3)c2O[C@H]1CN(C)Cc1ccc2c(c1)OCO2` the cytotoxicity call was “inactive”.
With `COc1cccc(-c2cnc3c(c2)C(=O)N([C@H](C)CO)C[C@H](C)[C@H](CN(C)S(=O)(=O)c2cccc(OC)c2)O3)c1` the cytotoxicity call was “inactive”.
For `Cc1ccc(S(=O)(=O)N(C)C[C@@H]2Oc3ccc(NC(=O)Nc4ccc(C(F)(F)F)cc4)cc3CC(=O)N([C@H](C)CO)C[C@H]2C)cc1`, the cytotoxicity call was “inactive”.
With `Cc1ccc2nccc(C(=O)N3CCC[C@@H](Cn4cc(C(C)(C)N)nn4)C3)c2c1` the cytotoxicity call was “inactive”.
For `C[C@@H]1CN([C@H](C)CO)S(=O)(=O)c2ccc(C#Cc3ccccc3)cc2O[C@@H]1CN(C)C(=O)CN(C)C`, the cytotoxicity call was “active”.
In the case of `C[C@H]1CN([C@@H](C)CO)C(=O)c2cc(NC(=O)Cc3ccccc3)ccc2O[C@H]1CN(C)S(=O)(=O)c1cn(C)cn1`, the cytotoxicity call is reported as “inactive”.
In the case of `Cn1ccc(C(=O)N2CCC3(CCOC[C@@H]3NS(C)(=O)=O)CC2)n1`, the cytotoxicity call is reported as “inactive”.
`COc1ccc(NC(=O)Nc2ccc3c(c2)C(=O)N([C@H](C)CO)C[C@H](C)[C@@H](CN(C)S(C)(=O)=O)O3)cc1` was tested, and the cytotoxicity call was “inactive”.
With `C[C@H]1CN([C@@H](C)CO)C(=O)c2cc(NC(=O)Nc3cccc4ccccc34)ccc2O[C@H]1CN(C)Cc1ccccc1` the cytotoxicity call was “inactive”.
`COc1ccc(CN(C)C[C@@H]2OCCCC[C@H](C)Oc3ccc(NC(=O)Nc4ccc(C(F)(F)F)cc4)cc3C(=O)N([C@@H](C)CO)C[C@H]2C)cc1` was tested, and the cytotoxicity call was “active”.
In the case of `COc1cccc(S(=O)(=O)N2C[C@H](O)COC[C@H]3O[C@@H](CC(=O)NCCCN4CCOCC4)CC[C@@H]32)c1`, the cytotoxicity call is reported as “inactive”.
With `O=C(C[C@H]1C[C@H]2c3cc(NC(=O)C4CCOCC4)ccc3O[C@H]2[C@@H](CO)O1)NCc1ccc2c(c1)OCO2` the cytotoxicity call was “inactive”.
`C[C@H](CO)N1C[C@H](C)[C@H](CN(C)C(=O)Nc2ccccc2)Oc2ncc(-c3cccc(C(F)(F)F)c3)cc2C1=O` was tested, and the cytotoxicity call was “inactive”.
With `CNC(=O)C[C@H]1Nc2ccccc2NC1=O` the cytotoxicity call was “inactive”.
In the case of `CC(C)NC(=O)N(C)C[C@H]1Oc2ccc(NS(=O)(=O)c3ccc(Cl)cc3)cc2C(=O)N([C@H](C)CO)C[C@@H]1C`, the cytotoxicity call is reported as “inactive”.
In the case of `CN1C(=S)N[C@@H]2CS(=O)(=O)C[C@@H]21`, the cytotoxicity call is reported as “inactive”.
For `C[C@@H]1CCCCO[C@@H](CN(C)Cc2ccc(C(=O)O)cc2)[C@H](C)CN([C@H](C)CO)C(=O)c2cc(NS(=O)(=O)c3cccs3)ccc2O1`, the cytotoxicity call was “inactive”.
In the case of `Cc1nc(-c2cccc(F)c2)cs1`, the cytotoxicity call is reported as “inactive”.
`CC(=O)Nc1nonc1N1CCCC1=O` was tested, and the cytotoxicity call was “inactive”.
In the case of `C[C@@H]1CCCCO[C@H](CN(C)C(=O)Nc2ccc(F)cc2)[C@H](C)CN([C@@H](C)CO)C(=O)c2cc(NS(=O)(=O)c3ccc(F)cc3)ccc2O1`, the cytotoxicity call is reported as “inactive”.
`CNC[C@H]1OCCCC[C@@H](C)Oc2ccc(NC(=O)Nc3ccc(C(F)(F)F)cc3)cc2C(=O)N([C@H](C)CO)C[C@H]1C` was tested, and the cytotoxicity call was “inactive”.
With `CC(C)NC(=O)Nc1ccc2c(c1)C(=O)N([C@@H](C)CO)C[C@H](C)[C@H](CN(C)Cc1ccc(C(F)(F)F)cc1)OCCCC[C@H](C)O2` the cytotoxicity call was “inactive”.
In the case of `Cc1ccccc1-c1ccc2c(c1)O[C@@H](CN(C)C(=O)Nc1ccc(C(F)(F)F)cc1)[C@H](C)CN([C@H](C)CO)S2(=O)=O`, the cytotoxicity call is reported as “inactive”.
For `CC(=O)NCC(=O)N1CCC2(CC1)C(=O)N(CC1CC1)CCN2C`, the cytotoxicity call was “inactive”.
`O=C(NC(CO)C(O)c1ccc([N+](=O)[O-])cc1)C(Cl)Cl` (configuration not stated) was tested, and the cytotoxicity call was “active”.
`CNC[C@@H]1Oc2ccc(NC(=O)Cn3cnnn3)cc2CC(=O)N([C@@H](C)CO)C[C@H]1C` was tested, and the cytotoxicity call was “active”.
`O=C(C[C@@H]1CC[C@H](NC(=O)Cc2ccccn2)[C@@H](CO)O1)NCCCN1CCOCC1` was tested, and the cytotoxicity call was “inactive”.
In the case of `COc1ccc(NC(=O)Nc2ccc3c(c2)C(=O)N([C@H](C)CO)C[C@H](C)[C@H](CN(C)Cc2ccc(C(F)(F)F)cc2)OCCCC[C@@H](C)O3)cc1`, the cytotoxicity call is reported as “inactive”.
For `C[C@@H]1CN([C@@H](C)CO)C(=O)c2cc(NC(=O)CCCCCC(=O)Nc3ccccc3N)ccc2O[C@@H]1CN(C)Cc1ccc(-c2ccccc2)cc1`, the cytotoxicity call was “active”.
For `C[C@@H]1CN([C@@H](C)CO)C(=O)c2cc(NC(=O)C3CCCCC3)ccc2O[C@@H](C)CCCCO[C@@H]1CN(C)S(=O)(=O)c1ccc(Cl)cc1`, the cytotoxicity call was “inactive”.
With `C[C@@H]1CCCCO[C@H](CN(C)C(=O)Nc2ccc(C(F)(F)F)cc2)[C@H](C)CN([C@H](C)CO)C(=O)c2cc(NS(=O)(=O)c3cccs3)ccc2O1` the cytotoxicity call was “inactive”.
In the case of `COc1cccc(-c2ccc3c(c2)O[C@H](CN(C)Cc2cncnc2)[C@H](C)CN([C@@H](C)CO)S3(=O)=O)c1`, the cytotoxicity call is reported as “inactive”.
For `C[C@H](CO)N1C[C@H](C)[C@@H](CN(C)S(=O)(=O)c2ccc(F)cc2)Oc2c(NC(=O)C3CC3)cccc2C1=O`, the cytotoxicity call was “inactive”.
`C[C@@H]1CN([C@H](C)CO)S(=O)(=O)c2ccc(C#CC(C)(C)O)cc2O[C@@H]1CN(C)Cc1ccncc1` was tested, and the cytotoxicity call was “inactive”.
`C[C@@H]1CN([C@H](C)CO)C(=O)c2cc(NS(=O)(=O)c3ccc(Cl)cc3)ccc2O[C@@H](C)CCCCO[C@@H]1CN(C)C(=O)C1CCCCC1` was tested, and the cytotoxicity call was “active”.
In the case of `C[C@H]1CN([C@@H](C)CO)S(=O)(=O)c2ccc(-c3ccc(C(=O)N(C)C)cc3)cc2O[C@@H]1CN(C)C(=O)Cc1ccccn1`, the cytotoxicity call is reported as “inactive”.
For `Clc1ccc(Cn2cccc2)cn1`, the cytotoxicity call was “inactive”.
In the case of `C[C@@H]1CN([C@@H](C)CO)C(=O)Cc2cc(NC(=O)Nc3ccc4c(c3)OCO4)ccc2O[C@H]1CN(C)Cc1ccc(-c2ccccc2)cc1`, the cytotoxicity call is reported as “active”.
With `COc1ccc(NC(=O)Nc2ccc3c(c2)C(=O)N([C@@H](C)CO)C[C@H](C)[C@@H](CN(C)CC2CCCCC2)OCCCC[C@H](C)O3)cc1` the cytotoxicity call was “inactive”.
`CC(C)NC(=O)N(C)C[C@H]1OCCCC[C@H](C)Oc2ccc(NS(=O)(=O)c3cn(C)cn3)cc2C(=O)N([C@@H](C)CO)C[C@@H]1C` was tested, and the cytotoxicity call was “inactive”.
With `COc1ccc(NC(=O)N(C)C[C@@H]2OCCCC[C@H](C)Oc3ccc(NC(=O)c4ccccc4)cc3C(=O)N([C@H](C)CO)C[C@@H]2C)cc1` the cytotoxicity call was “inactive”.
In the case of `Cc1ccc(S(=O)(=O)Nc2ccc3c(c2)CC(=O)N([C@H](C)CO)C[C@H](C)[C@H](CN(C)S(=O)(=O)c2ccccc2)O3)cc1`, the cytotoxicity call is reported as “inactive”.
In the case of `CNC(=O)C[C@H]1C[C@@H]2CN(S(=O)(=O)c3cccnc3)C[C@@H]2O1`, the cytotoxicity call is reported as “inactive”.
For `Cc1ccc(S(=O)(=O)Nc2ccc3c(c2)C(=O)N([C@H](C)CO)C[C@@H](C)[C@H](CN(C)Cc2ccccc2)OCCCC[C@H](C)O3)cc1`, the cytotoxicity call was “active”.
In the case of `OC[C@H]1O[C@@H](n2cnc3c(NCc4ccco4)ncnc32)[C@H](O)[C@@H]1O`, the cytotoxicity call is reported as “active”.
With `O=C(C[C@H]1C=C[C@H](NC(=O)c2ccc(F)cc2)[C@H](CO)O1)NCc1ccncn1` the cytotoxicity call was “inactive”.
With `C[C@@H]1CCCCO[C@H](CN(C)C(=O)Nc2cccc3ccccc23)[C@H](C)CN([C@@H](C)CO)C(=O)c2cc(NC(=O)c3ccncc3)ccc2O1` the cytotoxicity call was “inactive”.
`NCC(=O)NCC(=O)O` was tested, and the cytotoxicity call was “inactive”.
For `COc1cc(C=O)ccc1O`, the cytotoxicity call was “active”.
For `N#CCN(CC#N)C(=O)c1ccco1`, the cytotoxicity call was “inactive”.
`CN(C)CC(=O)N[C@H]1CC[C@H](CCNC(=O)C2CCC2)O[C@H]1CO` was tested, and the cytotoxicity call was “inactive”.
